This is part of a sample that, as a whole, favours compounds with a hit. Of some 79,000 tested, about 15% had one in any assay. Activity calls are given as the source filed them. Rule as the data show it: active = growth inhibition above about 70%; inactive = the rest.
Assays:
[1] = NCI Yeast Anticancer Drug Screen. Data for the rad50 strain (AID 155);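 also: 0% = growth of vehicle-only cultures of the same strain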; conditions: S. cerevisiae rad50 strain growth inhibition, stronger effect = higher value
Method in brief: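 DNA repair mutant yeast, compound exposure, growth read-out; inhibition is taken relative to vehicle.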

[2] = NCI Yeast Anticancer Drug Screen. Data for the mec2-1 strain (AID 157); conditions: S. cerevisiae mec2-1 strain, stronger effect = higher value
Method in brief: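 Test agents were screened against the mec2-1 yeast strain, with defined DNA repair or cell cycle alteration. Growth was scored as inhibition against vehicle-only controls.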

[3] = NCI Yeast Anticancer Drug Screen. Data for the sgs1 mgt1 strain (AID 161);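 also: 0% = growth of cultures given vehicle only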; conditions: S. cerevisiae sgs1 mgt1 strain, stronger effect = higher value
Method in brief: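 Inhibition of yeast growth, normalised to vehicle-treated controls, is reported for a strain bearing genetic alterations in DNA damage repair.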

[4] = NCI Yeast Anticancer Drug Screen. Data for the cln2 rad14 strain (AID 165);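 also: 0% = growth equal to vehicle treated cultures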; conditions: S. cerevisiae cln2 rad14 strain, stronger effect = higher value
Method in brief: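 Growth of compound-exposed yeast (cln2 rad14 genotype) measured and expressed as inhibition relative to vehicle.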

[5] = NCI Yeast Anticancer Drug Screen. Data for the bub3 strain (AID 167); conditions: S. cerevisiae bub3 mutant strain, stronger effect = higher value
Method in brief: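 In this screen, a yeast mutant lacking normal mitotic checkpoint function is challenged with compound. Relative growth versus vehicle gives the inhibition value.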

[6] = NCI Yeast Anticancer Drug Screen. Data for the mlh1 rad18 strain (AID 175); conditions: S. cerevisiae mlh1 rad18 strain growth inhibition, stronger effect = higher value
Method in brief: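 In this whole-cell yeast screen, a strain with altered DNA damage repair is challenged with compound, and its growth is measured against matched vehicle-treated controls.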

[7] = at 5.0 µM (retest, dose inferred, filed as 0.5)
[8] = at 50.0 µM (retest, dose inferred, filed as 5.0)

Measured: growth inhibition

O=[N+]([O-])c1ccccc1CC(c1c[nH]c2ccccc12)c1c[nH]c2ccccc12
inactive: [1]; [7] 0% | [2]; [7] -1% | [3]; [7] -2% | [4]; [7] 1% | [5]; [7] -1% | [5]; at 50.0 µM 55.8% | [6]; [7] 1%
active: [1]; [8] 73% | [1]; at 50.0 µM 86% | [2]; [8] 74% | [2]; at 50.0 µM 80.7% | [3]; [8] 70% | [3]; at 50.0 µM 82.9% | [4]; [8] 80% | [4]; at 50.0 µM 78.9% | [5]; [8] 80% | [6]; [8] 81% | [6]; at 50.0 µM 87.3%

COc1ccc2c(Cc3ccc(Cl)cc3)cncc2c1O
inactive: [1]; [7] 5% | [2]; [7] 14% | [3]; [7] 15% | [4]; [7] 2% | [5]; [7] 10% | [6]; [7] 21%
active: [1]; [8] 91% | [1]; at 50.0 µM 98.1% | [2]; [8] 97% | [2]; at 50.0 µM 99.2% | [3]; [8] 96% | [3]; at 50.0 µM 97.2% | [4]; [8] 87% | [4]; at 50.0 µM 99% | [5]; [8] 93% | [5]; at 50.0 µM 99% | [6]; [8] 96% | [6]; at 50.0 µM 99.1%

CCc1[nH]c2ccccc2c1N1C(=O)CC2(CCN(Cc3ccccc3)CC2)CC1=O
inactive: [1]; [7] -4% | [1]; [8] 1% | [1]; at 50.0 µM 32.1% | [2]; [7] 1% | [2]; [8] 25% | [2]; at 50.0 µM 6.25% | [3]; [7] -75% | [3]; [8] 23% | [3]; at 50.0 µM 32.4% | [4]; [7] -1% | [4]; [8] 2% | [4]; at 50.0 µM 3.7% | [5]; [7] -6% | [5]; [8] 8% | [5]; at 50.0 µM 35.5% | [6]; [7] -6% | [6]; [8] 10% | [6]; at 50.0 µM 19.7%

O=C(OC1CC2CC1C1CC=CC21)c1ccccc1 (configuration not stated)
inactive: [1]; [7] -3% | [1]; [8] -3% | [1]; at 50.0 µM -5.55% | [2]; [7] -6% | [2]; [8] 2% | [2]; at 50.0 µM 10.9% | [3]; [7] -8% | [3]; [8] 1% | [3]; at 50.0 µM -3.8% | [4]; [7] -5% | [4]; [8] -24% | [4]; at 50.0 µM -4.4% | [5]; [7] 46% | [5]; [8] 68% | [5]; at 50.0 µM 21.9% | [6]; [7] -5% | [6]; [8] -3% | [6]; at 50.0 µM -3.95%

C1=CC2C(c3cccc4ccccc34)O[C@H]2O1 (some centres not stated)
inactive: [1]; [7] 39% | [2]; [7] 11% | [3]; [7] 13% | [4]; [7] 7% | [5]; [7] 3% | [6]; [7] 28%
active: [1]; [8] 99% | [1]; at 50.0 µM 98.8% | [2]; [8] 99% | [2]; at 50.0 µM 98.5% | [3]; [8] 99% | [3]; at 50.0 µM 98.8% | [4]; [8] 98% | [4]; at 50.0 µM 98.8% | [5]; [8] 99% | [5]; at 50.0 µM 98.4% | [6]; [8] 99% | [6]; at 50.0 µM 98.3%

O=C(O)NCc1ccccc1 (tested in a mixture with another compound)
inactive: [1]; [7] 11% | [2]; [7] -12% | [2]; [8] 40% | [2]; at 50.0 µM 14.8% | [3]; [7] -5% | [3]; at 50.0 µM 36.1% | [4]; [7] 5% | [4]; at 50.0 µM 60% | [5]; [7] 23% | [6]; [7] 3%
active: [1]; [8] 94% | [1]; at 50.0 µM 94% | [3]; [8] 74% | [4]; [8] 98% | [5]; [8] 98% | [5]; at 50.0 µM 87.5% | [6]; [8] 80% | [6]; at 50.0 µM 88%

CCCCCCCCCCC(=O)CC(=O)c1c(O)cccc1O
inactive: [1]; [7] -14% | [1]; [8] -1% | [1]; at 50.0 µM 1.9% | [2]; [7] -11% | [2]; [8] 5% | [2]; at 50.0 µM -0.35% | [3]; [7] 10% | [3]; [8] 5% | [3]; at 50.0 µM 2.4% | [4]; [7] 0% | [4]; [8] 12% | [4]; at 50.0 µM -37.5% | [5]; [7] 12% | [5]; [8] 17% | [5]; at 50.0 µM -1.95% | [6]; [7] -16% | [6]; [8] 16% | [6]; at 50.0 µM 1.5%

COc1ccc(COCCOCc2nc(C#N)c(N)o2)cc1
inactive: [1]; [7] 16% | [1]; [8] 8% | [1]; at 50.0 µM 43.3% | [2]; [7] 13% | [2]; [8] 9% | [2]; at 50.0 µM 12.1% | [3]; [7] 16% | [3]; [8] 5% | [3]; at 50.0 µM -25.1% | [4]; [7] 16% | [4]; [8] 11% | [4]; at 50.0 µM -16.8% | [5]; [7] 22% | [5]; [8] 12% | [5]; at 50.0 µM -31.7% | [6]; [7] 10% | [6]; [8] 4% | [6]; at 50.0 µM -1.6%

CCCCCCCCCCCCNCCNCCN
inactive: [3]; [7] 25% | [5]; [7] 61%
active: [1]; [7] 99% | [1]; [8] 95% | [1]; at 50.0 µM 86.7% | [2]; [7] 99% | [2]; [8] 100% | [2]; at 50.0 µM 89.7% | [3]; [8] 96% | [3]; at 50.0 µM 91% | [4]; [7] 84% | [4]; [8] 97% | [4]; at 50.0 µM 85.6% | [5]; [8] 96% | [5]; at 50.0 µM 89% | [6]; [7] 100% | [6]; [8] 100% | [6]; at 50.0 µM 86.6%

— PubChem BioAssay (NCI)
